Structures can show the parent of a compound that is named as a salt.
What was measured:
Settings in all cases: 20 µM; incubation time: 27 h, anaerobic, 37 °C;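 for the amine columns active = adjusted P below 0.05 in both replicates with a change the same way and a mean fold change under 0.8 or over 1.25; inactive = the rest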
[1] = test system: Clostridium sporogenes DSM 1664; assay: growth (OD595) fold change vs plate DMSO controls (fold change (ratio)); higher = more growth
Summary of the method: (§1)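 Each value is the mean of 2 biological replicates, and fold changes above 1.5 were set to NA. The underlying readings were taken at 595 nm from shaken anaerobic mGAM cultures in 96-well plates after 27 h at 37 °C. They were blank-subtracted, corrected for compound background using 20 µM compound solutions in water, and converted to OD with a calibration factor of 5. Growth is the fold change relative to the median of the plate DMSO controls.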

[2] = test system: Escherichia coli IAI1; assay: as above
Summary of the method: as §1

[3] = test system: Klebsiella aerogenes DSM 30053; assay: as above
Summary of the method: as §1

[4] = test system: Ruminococcus gnavus DSM 108212; assay: as above
Summary of the method: as §1

[5] = test system: Klebsiella aerogenes DSM 30053; assay: fold change of Histamine concentration vs plate DMSO controls (fold change (ratio)); higher = more amine produced, active = hit call of the paper (significant change in both replicates, either direction)
Summary of the method: (§2)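 Extracts of whole anaerobic mGAM cultures were analysed for amines by LC–triple-quadrupole MS with dynamic MRM and external calibration curves, with drift corrected within batch. Four gut strains were grown at 37 °C for 27 h in 80 µL wells with compounds at 20 µM final, sweeteners at 50 µM final. Each value expresses fold change over plate DMSO controls. The average of 2 biological replicates is shown.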

[6] = test system: Clostridium sporogenes DSM 1664; assay: fold change of Tryptamine concentration vs plate DMSO controls (fold change (ratio)); higher = more amine produced, active = hit call of the paper (significant change in both replicates, either direction)
Summary of the method: as §2

[7] = test system: Ruminococcus gnavus DSM 108212; assay: as above
Summary of the method: as §2

[8] = test system: Escherichia coli IAI1; assay: fold change of Putrescine concentration vs plate DMSO controls (fold change (ratio)); higher = more amine produced, active = hit call of the paper (significant change in both replicates, either direction)
Summary of the method: as §2

[9] = test system: Klebsiella aerogenes DSM 30053; assay: as above
Summary of the method: as §2

[10] = test system: Escherichia coli IAI1; assay: fold change of Cadaverine concentration vs plate DMSO controls (fold change (ratio)); higher = more amine produced, active = hit call of the paper (significant change in both replicates, either direction)
Summary of the method: as §2

[11] = test system: Klebsiella aerogenes DSM 30053; assay: as above
Summary of the method: as §2

[12] = test system: Ruminococcus gnavus DSM 108212; assay: fold change of 2-Phenylethylamine concentration vs plate DMSO controls (fold change (ratio)); higher = more amine produced, active = hit call of the paper (significant change in both replicates, either direction)
Summary of the method: as §2

Structure (SMILES) | growth [1] | growth [2] | growth [3] | growth [4] | fold change of Histamine concentration [5] | fold change of Tryptamine concentration [6] | fold change of Tryptamine concentration [7] | fold change of Putrescine concentration [8] | fold change of Putrescine concentration [9] | fold change of Cadaverine concentration [10] | fold change of Cadaverine concentration [11] | fold change of 2-Phenylethylamine concentration [12]
COCC(=O)N(c1c(C)cccc1C)C(C)C(=O)OC (stereo unspecified) | 0.957 | 1.02 | 1.04 | 1.02 | 0.965 (inactive) | 0.98 (inactive) | 0.983 (inactive) | 1.04 (inactive) | 1 (inactive) | 1.01 (inactive) | 1.01 (inactive) | 0.983 (inactive)
CCc1cnc(C2=NC(C)(C(C)C)C(=O)N2)c(C(=O)O)c1 (stereo unspecified) | 1 | 1.06 | 0.985 | 1.09 | 1 (inactive) | 0.954 (inactive) | 1.01 (inactive) | 1.03 (inactive) | 1.02 (inactive) | 0.991 (inactive) | 0.993 (inactive) | 0.984 (inactive)
C[C@]12C/C(=C/O)C(=O)C[C@@H]1CC[C@@H]1[C@@H]2CC[C@@]2(C)[C@H]1CC[C@]2(C)O [Oxymetholone] | 1.21 | 1.01 | 1 | 1.16 | 0.984 (inactive) | 0.861 (inactive) | 0.223 (active) | 1.02 (inactive) | 1.02 (inactive) | 1 (inactive) | 1.01 (inactive) | 0.271 (active)
CC(CCc1ccccc1)NC(C)C(O)c1ccc(O)cc1 (stereo unspecified) [Nylidrin] | 0.853 | 1.13 | 1.21 | 1 | 1 (inactive) | 0.986 (inactive) | 0.929 (inactive) | 1.03 (inactive) | 1.05 (inactive) | 0.961 (inactive) | 1.02 (inactive) | 0.902 (inactive)
CC(C1CC1)C(O)(Cn1cncn1)c1ccc(Cl)cc1 (mixture of isomers) | 0.851 | 0.991 | 0.991 | 0.941 | 1.01 (inactive) | 0.92 (inactive) | 0.994 (inactive) | 1.01 (inactive) | 0.996 (inactive) | 1 (inactive) | 0.995 (inactive) | 0.953 (inactive)
C=CCN1CC[C@]23c4c5ccc(O)c4O[C@H]2C(=O)CC[C@@]3(O)[C@H]1C5 [Naloxone hydrochloride] | 1.22 | 1.04 | 1.03 | 1.24 | 1.04 (inactive) | 1.01 (inactive) | 0.998 (inactive) | 1.02 (inactive) | 0.997 (inactive) | 0.994 (inactive) | 0.997 (inactive) | 0.985 (inactive)
COc1ccc(C(=CC(=O)N2CCOCC2)c2ccc(Cl)cc2)cc1OC (mixture of isomers) | 1.18 | 1.01 | 1.01 | 0.966 | 1.01 (inactive) | 1.11 (inactive) | 1.08 (inactive) | 0.946 (inactive) | 0.965 (inactive) | 0.929 (inactive) | 1.06 (inactive) | 1.09 (inactive)
O=C(O[C@H]1C[N+]2(CCCOc3ccccc3)CCC1CC2)C(O)(c1cccs1)c1cccs1 [Aclidinium bromide] | 1.12 | 1.08 | 1.03 | 1.14 | 1.05 (inactive) | 1.01 (inactive) | 0.985 (inactive) | 1.08 (inactive) | 1 (inactive) | 0.982 (inactive) | 1 (inactive) | 0.963 (inactive)
CC1C=CC=CCCC=CC=CC=CC=CC(OC2OC(C)C(O)C(N)C2O)CC2OC(O)(CC(O)C(O)CCC(O)CC(O)CC(O)CC(=O)OC(C)C(C)C1O)CC(O)C2C(=O)O (stereo unspecified) [Nystatine] | 0.964 | 0.993 | 1.01 | 1.16 | 0.962 (inactive) | 0.989 (inactive) | 1.01 (inactive) | 0.999 (inactive) | 1 (inactive) | 1.05 (inactive) | 1.01 (inactive) | 0.998 (inactive)
CCC1(c2cccc(O)c2)CCCCN(C)C1 (stereo unspecified) [Meptazinol hydrochloride] | 0.881 | 1.03 | 1.02 | 1.01 | 0.983 (inactive) | 1.06 (inactive) | 0.997 (inactive) | 1.03 (inactive) | 1 (inactive) | 1.01 (inactive) | 1.01 (inactive) | 0.997 (inactive)
Cc1c(COC(=O)[C@@H]2[C@H](/C=C(\Cl)C(F)(F)F)C2(C)C)cccc1-c1ccccc1 (racemic) | 1.05 | 1.09 | 0.978 | 1.13 | 1.02 (inactive) | 0.975 (inactive) | 1.03 (inactive) | 1 (inactive) | 0.953 (inactive) | 0.864 (inactive) | 0.989 (inactive) | 1.07 (inactive)
CC1(C)C(C=C(Cl)Cl)C1C(=O)OC(C#N)c1ccc(F)c(Oc2ccccc2)c1 (mixture of isomers) | 0.877 | 1.01 | 0.965 | 1 | 1.09 (inactive) | 0.985 (inactive) | 0.996 (inactive) | 0.971 (inactive) | 1.03 (inactive) | 1.09 (inactive) | 1.02 (inactive) | 1.02 (inactive)
CC(=O)OC1CN2CCC1CC2 (stereo unspecified) [Aceclidine hydrochloride] | 1.15 | 1.09 | 1.01 | 1.13 | 0.864 (inactive) | 1.02 (inactive) | 1.03 (inactive) | 1.02 (inactive) | 0.959 (inactive) | 0.951 (inactive) | 1.02 (inactive) | 1.01 (inactive)

— the supplement of paper PMC12494721
